IL-1B inflam inh = blocks inflammasome-driven IL-1 beta release | THP-1 LPS/ATP IL-1B secretion, AlphaLISA, 16 h; stronger effect = lower value | AID 743279 | activity change, % at 57.5 µM | 360,000 tested, 4.7% active; in the data active = activity change below about -50%; inconclusive = mostly about -30% to -49%
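THP-1 cells pretreated 1 hr with compounds (up to 57.5 uM final), then stimulated with LPS (250 ng/mL final) plus ATP (1.25 mM final); secreted IL-1B measured by AlphaLISA after 16 hr, decreased signal indicating inhibition.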
TDP1 cell noCPT = qHTS for Inhibitors of human tyrosyl-DNA phosphodiesterase 1 (TDP1): qHTS in cells in absence of CPT | Potency, µM (series often up to 46.2 µM), for inactives: at the top dose activity change, negative = growth inhibition, actives largely listed as inhibitors | 420,000 tested, 15% active | DT40 Tdp1-/- hTDP1 cells, no CPT, ATP luminescence, 48 h; note: potency is the fitted concentration of half-maximal effect; nearly all actives have a fitted effect of over 55% in size
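Chicken DT40 Tdp1-/- cells stably complemented with human TDP1 were seeded at 400 cells/well with DMSO in place of 20 nM camptothecin. After compound pinning, cells grew at least 48 hr at 37 °C; viability read by CellTiter-Glo luminescence.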
HT1080NT lethal = kills 2HG-producing HT-1080-NT fibrosarcoma cells; HT-1080-NT fibrosarcoma viability, CellTiter-Glo ATP luminescence, 48 h; Potency, µM (titrated, usually from 46.1 µM), without a hit: at the highest dose activity, negative = less viability, most hits filed as cytotoxic; 360,000 tested, 1.6% active; AID 686970;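 note: NT is the 2HG producing partner of a matched IDH1 knockdown line; potency is the fitted concentration of half-maximal effect; 0% = DMSO-treated cells and -100% = media-only wells without cells; nearly all actives have a fitted effect of over 55% in size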
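Viability of the 2HG-overproducing fibrosarcoma line after 48 hours of compound exposure at 37 degrees C was determined by luminescence with CellTiter-Glo, and concentration-effect curves were then fitted and categorized.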
TDP1 cell CPT = DT40-hTDP1 cell growth loss with CPT; chicken DT40 Tdp1-/-;hTDP1 cells + 20 nM CPT, ATP luminescence, 48 h; 420,000 tested, 12% active; AID 686979; Potency, µM (titrated, usually from 46.2 µM), for the others: at the top dose activity change, negative = growth inhibition, hits mostly inhibitors; note: potency is the fitted concentration of half-maximal effect; nearly all actives have a fitted effect of over 55% in size
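Chicken DT40 Tdp1-/- cells complemented with human TDP1, 400 cells/well, exposed to compounds plus 20 nM camptothecin for at least 48 h at 37 C; viability read as ATP content by CellTiter-Glo luminescence.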
HT1080 IDH1KD tx = kills HT-1080 cells with IDH1 knockdown; HT-1080 IDH1 knockdown viability, ATP luminescence, 48 h; Potency, µM (top dose mostly 46.1 µM), for the others: top-dose activity, negative = toxicity, usual class: cytotoxic; 360,000 tested, 2% active; AID 686971;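 note: potency is the fitted concentration of half-maximal effect; 0% = DMSO wells and -100% = cell-free medium wells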
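HT-1080-IDH1KD cells (IDH1 knocked down), 750/well in RPMI with 5% FBS, treated with compound 48 h at 37 degrees C. Viability by CellTiter-Glo luminescence, normalised to DMSO and no-cell wells; concentration-response curves classed.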
* hit, by the source's call; ? = inconclusive; nt = no result given. An excerpt weighted towards active compounds, which were near 19% of everything screened. Unless noted, calls come from the whole dose curve; as a rule, active = well fitted curve in the direction sought with a large enough effect; inconclusive = small, poorly fitted or top-dose-only effect, or another doubt; inactive = no such curve, though single readings can be large; an effect the other way counts as inactive or inconclusive. Unless noted, % is set by controls: 0 for no effect and ±100 for the full control effect.

SMILES	IL-1B inflam inh	TDP1 cell noCPT	HT1080NT lethal	TDP1 cell CPT	HT1080 IDH1KD tx
Cc1ccccc1N1C(=O)C2ON(c3ccccc3)C(c3ccco3)C2C1=O (configuration not stated)	11.6	1.8%	13.2%	19.3%	2.9%
CC(=O)c1cccc(NC(=O)c2cccc3c(-c4cnn(C)c4)coc23)c1	-81.1*	20.6µM*	10.3%	13µM*	18.2%
CCc1nc2c(OCc3ccc(Cl)cc3)cccn2c1N(C=O)Cc1ccc(OC)cc1	0.0	?	?	20.6µM*	?
CCOC(=O)Cc1csc(NC(=S)NC(=O)C(C)(C)C)n1	-6.9	-21.4%	14.5%	8.9%	3.2%
Cc1cccc(C)c1NC(=O)c1sc(-n2nc(C)c(Cc3ccc4c(c3)OCO4)c2C)nc1C	nt	-20.9%	nt	-10.6%	nt
COCCn1c(C2CCCCC2)nc2sc3ccccc3c(=O)c2c1=O	-12.9	23.1µM*	?	?	3.0%
CC(C)c1ccc(NC(=O)CS(=O)(=O)c2cccc3nsnc23)cc1	nt	?	nt	-25.8%	nt
COc1ccc(-c2cc(CNc3nc(NCc4ccccc4OC)nc4ccsc34)on2)cc1	0.0	25.9µM*	18.4µM*	16.4µM*	14.6µM*
CC(=O)c1ccc(N2CCN(C(=O)C3CCN(S(=O)(=O)c4c(C)noc4/C=C/c4ccc(C)cc4)CC3)CC2)cc1	nt	2.59µM*	nt	6.51µM*	nt
Oc1ccccc1-c1nc2c3ccccc3c3ccccc3c2[nH]1	28.7	18.4µM*	?	20.6µM*	?
CN1CCc2cc3c(cc2C(=O)Cc2ccc4c(c2C1)OCO4)OCO3	nt	-24.2%	nt	12.1%	nt
COc1ccccc1CNc1ccc2c(c1)CCC2	-60.0*	10.3µM*	-13.6%	4.61µM*	-8.0%
CC(C)c1ccc(-c2nn(-c3ccccc3)cc2C(=O)NCC2CCCO2)cc1 (configuration not stated)	-79.9*	?	?	-104.1%	-29.5%
COc1ccc(C(=O)NC23CC4CC(CC(C4)C2)C3)cc1OC	-3.5	-11.7%	1.2%	-26.8%	-2.2%
CC(=O)C[C@@H](O)CC(=O)[C@@H]1OC(=O)CCCCCCc2ccccc21	-6.4	?	?	?	3.8%
COc1ccc(C2Nc3ccccc3C(=O)N2Cc2ccco2)cc1COc1c(C)cccc1C (configuration not stated)	nt	5.01µM*	nt	2.51µM*	nt
O=C(CCN1CCOCC1)c1ccc(Cl)cc1	-24.2	2.59µM*	-12.2%	2.91µM*	-4.3%
CSc1nccc(N/N=C/c2ccccc2)n1	-28.8	-17.9%	19.9%	2.0%	9.6%
Cc1ccccc1C(=O)N1CCN(c2ccc(NC(=O)c3ccc4c(c3)OCCO4)cc2)CC1	?	23.1µM*	?	?	-9.9%
COc1ccc(-c2nnc3ccc(SCC(=O)N4CCCC4)nn23)cc1	-19.1	?	10.7%	?	2.9%
Cc1ccc(C2C(C#N)=C(N)Oc3cc(N)ccc32)cc1 (configuration not stated)	-12.0	-26.1%	-9.9%	-12.2%	-1.3%
N#CC1=C(N)Oc2cc(N)ccc2C1c1cc(Br)cs1 (configuration not stated)	-66.0*	?	2.06µM*	?	2.91µM*
Cn1nnc2c(NCc3ccccc3)ncnc21	nt	-6.4%	nt	2.0%	nt
C/C(=N/NS(=O)(=O)c1ccc(Cl)cc1)c1ccncc1	-1.1	11.4%	1.1%	?	2.6%
O=C(O)c1cc(/C=N\O)ccc1OCc1ccccc1	4.8	-19.1%	14.9%	-5.3%	17.2%

High-throughput results deposited in PubChem by National Center for Advancing Translational Sciences (NCATS).
